# Measurements reported in PubChem BioAssay AID1159580 (chemical genetic matrix, 2015).
# The whole screen tested about 5,500 compounds, of which about 2,000 (36%) were called active. Not shown: some 18% with an inconclusive outcome. The list shows a part of the results. A number with no mark means an inactive call. Rule as the data show it: active = normalized growth mostly below about 0.91 (no sharp cut-off); inconclusive = no clear call, values can overlap the other calls; inactive = mostly above about 0.92.
# Assay: chemical genetic growth profiling, strain panel (AID 1159580);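 also: tested at 20 µM; growth read once vehicle control cultures reached saturation at 30 °C; 1 = growth at the plate median or of vehicle wells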
# Conditions: S. cerevisiae deletion strains, growth OD
smiles,measurement,setting,value
COC(=O)c1c(C)c2c(c(C)c1O)OC(=O)c1c(C)c(Cl)c(O)c(Cl)c1O2,normalized growth,"locus YJR043C, strain POL32, stronger effect = lower value",0.853 (active)
same,normalized growth,"locus YJR066W, strain TOR1, stronger effect = lower value",0.878
same,normalized growth,"locus YKL009W, strain mrt4, stronger effect = lower value",1.01
same,normalized growth,"locus YKL068W, stronger effect = lower value",1
same,normalized growth,"locus YKL085W, strain MDH1 (second series), stronger effect = lower value",1.01
same,normalized growth,"locus YKL085W, strain MDH1, stronger effect = lower value",1.01
same,normalized growth,"locus YKL160W, strain elf1, stronger effect = lower value",0.956
same,normalized growth,"locus YKL190W, strain CNB1, stronger effect = lower value",0.957
same,normalized growth,"locus YKR001C, strain vps1, stronger effect = lower value",0.937
same,normalized growth,"locus YKR026C, strain gcn3, stronger effect = lower value",0.97
same,normalized growth,"locus YKR091W, strain srl3, stronger effect = lower value",0.967
same,normalized growth,"locus YLL001W, strain dnm1, stronger effect = lower value",0.959
same,normalized growth,"locus YLL026W, stronger effect = lower value",0.975
same,normalized growth,"locus YLL041C, strain sdh2, stronger effect = lower value",0.964
same,normalized growth,"locus YLR027C, strain aat2, stronger effect = lower value",0.984
same,normalized growth,"locus YLR039C, strain RIC1, stronger effect = lower value",0.928
same,normalized growth,"locus YLR058C, strain SHM2, stronger effect = lower value",0.985
same,normalized growth,"locus YLR102C, strain apc9, stronger effect = lower value",1.01
same,normalized growth,"locus YLR113W, strain HOG1, stronger effect = lower value",1.04
same,normalized growth,"locus YLR221C, strain rsa3, stronger effect = lower value",0.958
same,normalized growth,"locus YLR258W, strain gsy2, stronger effect = lower value",0.937
same,normalized growth,"locus YLR262C, strain YPT6 (second series), stronger effect = lower value",0.855 (active)
same,normalized growth,"locus YLR262C, strain YPT6, stronger effect = lower value",0.865
same,normalized growth,"locus YLR268W, strain sec22, stronger effect = lower value",1
same,normalized growth,"locus YLR320W, strain mms22, stronger effect = lower value",0.932
same,normalized growth,"locus YLR330W, strain CHS5, stronger effect = lower value",0.987
same,normalized growth,"locus YLR342W, strain FKS1 (second series), stronger effect = lower value",0.751 (active)
same,normalized growth,"locus YLR342W, strain FKS1, stronger effect = lower value",0.971
same,normalized growth,"locus YLR357W, strain rsc2, stronger effect = lower value",0.922
same,normalized growth,"locus YLR370C, strain arc18, stronger effect = lower value",0.958
same,normalized growth,"locus YLR371W, strain rom2, stronger effect = lower value",1.03
same,normalized growth,"locus YLR384C, strain iki3, stronger effect = lower value",0.983
same,normalized growth,"locus YLR418C, strain cdc73, stronger effect = lower value",0.83 (active)
same,normalized growth,"locus YML016C, strain PPZ1, stronger effect = lower value",1.01
same,normalized growth,"locus YML032C, strain rad52, stronger effect = lower value",0.959
same,normalized growth,"locus YML120C, strain ndi1, stronger effect = lower value",0.957
same,normalized growth,"locus YML124C, strain tub3, stronger effect = lower value",1.02
same,normalized growth,"locus YMR058W, strain fet3, stronger effect = lower value",0.95
same,normalized growth,"locus YMR078C, strain ctf18, stronger effect = lower value",1.01
same,normalized growth,"locus YMR125W, strain sto1, stronger effect = lower value",0.986
same,normalized growth,"locus YMR129W, stronger effect = lower value",0.974
same,normalized growth,"locus YMR205C, strain PFK2, stronger effect = lower value",0.879
same,normalized growth,"locus YMR223W, strain ubp8, stronger effect = lower value",0.949
same,normalized growth,"locus YMR231W, strain pep5, stronger effect = lower value",0.954
same,normalized growth,"locus YMR307W, strain GAS1, stronger effect = lower value",0.545 (active)
same,normalized growth,"locus YNL067W, strain RPL9B, stronger effect = lower value",0.996
same,normalized growth,"locus YNL071W, strain lat1, stronger effect = lower value",0.932
same,normalized growth,"locus YNL183C, strain NPR1, stronger effect = lower value",0.931
same,normalized growth,"locus YNL209W, strain ssb2, stronger effect = lower value",0.991
same,normalized growth,"locus YNL233W, strain BNI4, stronger effect = lower value",0.916
same,normalized growth,"locus YNL248C, strain rpa49, stronger effect = lower value",0.954
same,normalized growth,"locus YNL250W, strain rad50, stronger effect = lower value",1.02
same,normalized growth,"locus YNL271C, strain bni1, stronger effect = lower value",1
same,normalized growth,"locus YNL298W, strain CLA4, stronger effect = lower value",1.01
same,normalized growth,"locus YNL307C, strain MCK1, stronger effect = lower value",0.978
same,normalized growth,"locus YNL322C, strain KRE1 (second series), stronger effect = lower value",0.976
same,normalized growth,"locus YNR049C, strain mso1, stronger effect = lower value",0.955
same,normalized growth,"locus YNR052C, strain pop2, stronger effect = lower value",0.967
same,normalized growth,"locus YOL012C, strain htz1",1.87
same,normalized growth,"locus YOL147C, strain pex11, stronger effect = lower value",1
same,normalized growth,"locus YOR001W, strain rrp6, stronger effect = lower value",0.945
same,normalized growth,"locus YOR061W, strain CKA2, stronger effect = lower value",0.99
same,normalized growth,"locus YOR069W, strain VPS5, stronger effect = lower value",1.01
same,normalized growth,"locus YOR070C, strain gyp1, stronger effect = lower value",0.98
same,normalized growth,"locus YOR080W, strain dia2, stronger effect = lower value",0.965
same,normalized growth,"locus YOR083W, strain WHI5, stronger effect = lower value",0.932
same,normalized growth,"locus YOR106W, strain vam3, stronger effect = lower value",0.877
same,normalized growth,"locus YOR136W, strain idh2, stronger effect = lower value",0.997
same,normalized growth,"locus YOR144C, strain elg1, stronger effect = lower value",1.02
same,normalized growth,"locus YOR184W, strain ser1, stronger effect = lower value",0.874
same,normalized growth,"locus YOR231W, strain MKK1, stronger effect = lower value",0.972
same,normalized growth,"locus YOR265W, strain rbl2, stronger effect = lower value",0.962
same,normalized growth,"locus YOR270C, strain vph1, stronger effect = lower value",0.715 (active)
same,normalized growth,"locus YOR290C, strain snf2, stronger effect = lower value",0.92
same,normalized growth,"locus YOR316C, strain cot1, stronger effect = lower value",1
same,normalized growth,"locus YPL051W, strain arl3, stronger effect = lower value",0.925
same,normalized growth,"locus YPL078C, strain atp4, stronger effect = lower value",0.964
same,normalized growth,"locus YPL106C, strain sse1, stronger effect = lower value",0.903
same,normalized growth,"locus YPL240C, strain hsp82, stronger effect = lower value",0.96
same,normalized growth,"locus YPL256C, strain CLN2, stronger effect = lower value",0.954
same,normalized growth,"locus YPR119W, strain clb2, stronger effect = lower value",1
same,normalized growth,"locus YPR141C, strain kar3, stronger effect = lower value",0.995
same,normalized growth,"locus YPR163C, strain tif3, stronger effect = lower value",1.02
same,normalized growth,"locus YPR167C, strain met16, stronger effect = lower value",0.982
same,normalized growth,"strain wtn01, stronger effect = lower value",1
